Screening results as filed in PubChem BioAssay.
p53null 32C kill: qHTS Screen for Compounds that Selectively Target Cancer Cells with p53 Mutations: Cytotoxicity of p53 Null Cells at the Permissive Temperature; AID 903, 2007; H1299-neo p53 null cells, ATP luminescence, 24 h, 32C; 55,000 tested, 0.62% active; Potency, µM (top dose mostly 46.1 µM), inactives show top-dose activity change, negative = cytotoxicity, most hits filed as cytotoxic;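 note: 0% = DMSO only and -100% = full killing by 100 µM tamoxifen; nearly all actives have a fitted effect of over 55% in size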
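H1299-neo, 600 cells/well; overnight 37C; cpd up to 46 uM, 24 h at 32C; ATPlite luminescence after 20 min RT; normalized to DMSO (0%) and tamoxifen 100 uM (100% kill); Hill-fit AC50.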
SKOV3 invasion: Primary qHTS assay for Inhibitors of ovarian cancer metastasis using an organotypic tumor microenvironment (TME) model. SKOV3ip1-GFP adhesion/invasion on 3D omental model, fluorescence. AID 1963576, 2024. Potency, µM (doses to about 45.8 µM), for inactives: top-dose activity change, negative = inhibition, hits mostly inhibitors. 46,000 tested, 0.1% active;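 note: plate controls were DMSO wells for no effect and tomatine positive control wells for full effect; nearly all actives have a fitted effect of over 65% in size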
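Primary human omental fibroblast/mesothelial 3D culture pre-formed 48 h. SKOV3ip1-GFP cells added with compounds (0.36-46 umol/L), incubated 2 h RT/16 h 37 C, fixed; GFP cells quantified at 488/509 nm.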
S16 viability: Cell viability qHTS assay in S16 Pmp22-F2sN cells | S16 Pmp22-F2sN Schwann cells viability, CellTiter-Glo, 24 h | 43,000 tested, 0.48% active | Potency, µM (doses to about 57.5 µM), without a hit: at the top dose activity change, negative = cytotoxicity, usual class: cytotoxic; note: nearly all actives have a fitted effect of over 65% in size
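Used to flag compounds lowering reporter output through toxicity, this quantitative HTS measures ATP-based CellTiter-Glo luminescence in S16 Pmp22-F2sN Schwann cells after 24 h compound exposure at 37C.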
PMP22 txn: Cell-based coincidence reporter assay to measure PMP22 gene transcription in S16 Pmp22-F2sN cells - Primary screen; S16 Pmp22-F2sN Schwann cells (luciferase reporters placed in the Pmp22 gene), FLuc/NLuc coincidence luminescence, 24 h; Potency, µM (doses to about 57.5 µM), inactives show top-dose activity change, negative = inhibition, hits mostly inhibitors; 43,000 tested, 2% active; AID 1508649, 2021; active = clear falling dose curves in both reporters; inconclusive = both reporters move, but less clearly or upward; inactive = either reporter flat; the % is the NLuc reporter signal
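S16 Schwann cells carrying FLuc/NLuc coincidence reporter in the Pmp22 3' UTR treated with compound 24 h at 37C; FLuc then NLuc luminescence read sequentially by dual-luciferase reagents.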
pS6 MEF inh: Acumen qHTS Assay for Inhibitors of the mTORC1 Signaling Pathway in MEF (Tsc2-/-, p53-/-) Cells: Sytravon; Tsc2-/- p53-/- MEF, phospho-rpS6 immunofluorescence/PI, 24 h; Potency, µM (titrated, usually from 38.3 µM), inactives show at the top dose activity change, negative = inhibition, actives largely listed as inhibitors; 44,000 tested, 0.78% active; AID 493208, 2011;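 note: plate controls were DMSO for no effect and rapamycin for full effect; nearly all actives have a fitted effect of over 50% in size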
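Compounds act on Tsc2-/-, p53-/- fibroblasts carrying an empty vector for 24 h before fixation and dual staining for phospho-S6 and DNA (propidium iodide). Values are percentages of cells above a rapamycin-defined pS6/PI threshold.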
p53null 39C tox: qHTS Screen for Compounds that Selectively Target Cancer Cells with p53 Mutations: Cytotoxicity of p53 Null Cells at the Nonpermissive Temperature | H1299 p53-null (neo) cells, 39C, ATPlite viability, 24 h | Potency, µM (top dose mostly 46.1 µM), for the others: top-dose activity, negative = cell killing, most hits filed as cytotoxic | 55,000 tested, 0.97% active | AID 904, 2007;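 note: 0% = DMSO only and -100% = full killing by 100 µM tamoxifen; nearly all actives have a fitted effect of over 50% in size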
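Temperature-shift cytotoxicity format: compound titrations on p53-null or A138V-expressing H1299 cells held 24 hr at 39C, cell ATP then measured, AC50 from Hill model.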
Starred values were filed as active, the others as inactive. Shown are actives, neighbours in structure and some others; about 3% of the full set was active somewhere. Unless noted, calls come from the whole dose curve; as a rule, active = well fitted curve in the direction sought with a large enough effect; inconclusive = small, poorly fitted or top-dose-only effect, or another doubt; inactive = no such curve, though single readings can be large; an effect the other way counts as inactive or inconclusive. Unless noted, % is set by controls: 0 for no effect and ±100 for the full control effect; potency is the fitted concentration of half-maximal effect.

CCOCCCNC(=O)c1cc2c(=O)n(C)c3ccccc3c2n1C was read as p53null 32C kill 3%, SKOV3 invasion inactive, S16 viability 0%, PMP22 txn inconclusive, pS6 MEF inh -12% and p53null 39C tox -17%.
For CCc1ccc2oc(-c3cccc(NC(=O)c4cc5ccccc5o4)c3)nc2c1 the results were p53null 32C kill -6%, SKOV3 invasion inactive, S16 viability 1%, PMP22 txn 1%, pS6 MEF inh inconclusive and p53null 39C tox -11%.
For CCN(CC)CCn1c(=N)n(CC(O)COc2ccccc2C)c2ccccc21 (configuration not stated) the results were p53null 32C kill -2%, SKOV3 invasion inconclusive, S16 viability 28µM*, PMP22 txn inconclusive, pS6 MEF inh 12µM* and p53null 39C tox 18µM*.
O=S(=O)(N=Cc1c(O)ccc2ccccc12)c1cccs1 was read as SKOV3 invasion 23%.
`CCN(c1ccccc1)S(=O)(=O)c1nnc(NC(=O)c2cccs2)s1` gave p53null 32C kill 1.3µM*, SKOV3 invasion 8%, S16 viability -18%, PMP22 txn -5%, pS6 MEF inh 3% and p53null 39C tox 1µM*.
`Cc1ccc(NC(=O)c2cc(-c3ccc(Br)s3)nc3ccccc23)cc1F` gave p53null 32C kill -12%, SKOV3 invasion -2%, S16 viability 32µM*, PMP22 txn inconclusive, pS6 MEF inh -9% and p53null 39C tox -21%.
`Nc1ccc2oc(-c3ccccn3)nc2c1` gave p53null 32C kill 11µM* and p53null 39C tox -21%.
CC(=O)c1ccc(N2CCN(S(=O)(=O)c3ccc4c(c3)CC(C)N4C(=O)C3CCC3)CC2)cc1 (configuration not stated) was read as p53null 32C kill -6%, SKOV3 invasion inactive, S16 viability inconclusive, PMP22 txn 13µM*, pS6 MEF inh -7% and p53null 39C tox -11%.
Nc1nccc(-c2ccc3noc(-c4ccc(Cl)cc4)c3c2)n1 was read as SKOV3 invasion -13%.
Screening c1ccc(-c2oc3ncnc(NC[C@@H]4CCCO4)c3c2-c2ccccc2)cc1 returned SKOV3 invasion -1%.
For CNc1oc(-c2ccc(COc3ccc(C)cc3)o2)nc1C#N the results were p53null 32C kill 6%, SKOV3 invasion 7%, S16 viability -4%, PMP22 txn -50%, pS6 MEF inh -1% and p53null 39C tox inconclusive.
`COc1cccc(NC(=O)c2oc3ccccc3c2NC(=O)c2ccc(OC(C)C)cc2)c1` gave p53null 32C kill 16µM*, SKOV3 invasion -14%, S16 viability -14%, PMP22 txn 9%, pS6 MEF inh -5% and p53null 39C tox 13µM*.
`CC(=O)Nc1ccc(S(=O)(=O)Nc2cccc(-c3ccc(N4CCC(C)CC4)nn3)c2)cc1` gave p53null 32C kill 4µM*, SKOV3 invasion 4%, pS6 MEF inh -1% and p53null 39C tox 3.2µM*.
CC1=C(CO)C(=O)O[C@@H]([C@@H](C)[C@H]2CC[C@H]3[C@@H]4C[C@H]5O[C@]56[C@@H](O)C=CC(=O)[C@]6(C)[C@@H]4CC[C@]23C)C1 was read as SKOV3 invasion 4.7µM*.
For CCn1c(C(=O)N(C2CC2)C2CC2)cc2c3c(ncn3C)c(Nc3cc(C)n(C)n3)nc21 the results were SKOV3 invasion -5%.
`COc1cc(C(=O)NCC(c2cccnc2)N2CCN(c3ccc(F)cc3)CC2)cc(OC)c1OC` (configuration not stated) gave p53null 32C kill -22%, SKOV3 invasion 1%, S16 viability 10%, PMP22 txn 7%, pS6 MEF inh 3% and p53null 39C tox 16µM*.
Screening O=C(O)C1=NC(C(=O)O)CC(C=CN2c3cc(O)c(OC4OC(CO)C(O)C(O)C4O)cc3CC2C(=O)O)=C1 (configuration not stated) returned SKOV3 invasion -15%.
`O=C(NCc1ccccn1)c1cc(-c2ccc(-c3ccccc3)cc2)nc2ccccc12` gave p53null 39C tox 7.9µM*.
Screening CC(C)(C)c1ccc(C(=O)Nc2onc3c2CCCC3)cc1 returned p53null 32C kill 16µM*, SKOV3 invasion -4%, S16 viability inconclusive, PMP22 txn -25%, pS6 MEF inh 1% and p53null 39C tox inconclusive.
Screening COc1cccc(-c2ccc(NC(=O)C3=C(C(=O)O)CCC3)c(F)c2)c1 returned SKOV3 invasion 11%.
Screening Cc1ccccc1C(C(=O)NC1CCCCC1)N(C(=O)CNc1ccc(C#N)cc1)c1cccc(F)c1 (configuration not stated) returned SKOV3 invasion 0%.
`CCc1cccc(NC(=O)Cn2c(=O)n(CC(=O)NCCc3ccccc3)c(=O)c3ccccc32)c1` gave p53null 32C kill 13µM*, SKOV3 invasion 0%, S16 viability -5%, PMP22 txn inconclusive, pS6 MEF inh 4% and p53null 39C tox 13µM*.
`O=C(CC1(O)C(=O)N(Cc2ccccc2)c2ccc(Br)cc21)c1ccccc1` (configuration not stated) gave p53null 32C kill inconclusive, SKOV3 invasion inactive, S16 viability -14%, PMP22 txn inconclusive, pS6 MEF inh inconclusive and p53null 39C tox 13µM*.
For CC(C)CN(c1ccccc1)S(=O)(=O)c1nnc(NC(=O)c2ccco2)s1 the results were p53null 32C kill inconclusive, SKOV3 invasion 9%, S16 viability 1%, PMP22 txn -28%, pS6 MEF inh -3% and p53null 39C tox 2µM*.
CCOC(=O)N1CCN(Cc2nc3cc(NC(=O)c4ccccc4OC)ccc3n2C(C)C)CC1 was read as p53null 32C kill -8%, SKOV3 invasion inconclusive, S16 viability inconclusive, PMP22 txn inconclusive, pS6 MEF inh -17% and p53null 39C tox inconclusive.
CCOc1ccc(NC(=O)CSc2oc(-c3ccc(C)cc3)nc2S(=O)(=O)c2ccc(C)cc2)cc1 was read as p53null 32C kill 13µM*, SKOV3 invasion -1%, S16 viability 22µM*, PMP22 txn inconclusive, pS6 MEF inh 0% and p53null 39C tox 13µM*.
